What is called AC50 is the concentration giving half of the maximal activity seen.

Molecules are shown by their SMILES. Where “and” joins values, the source holds several entries; their conditions need not be identical. Equal values may be shown once. Some structures have more than one record in an assay (separate samples or runs), and their calls can disagree. Calls of active or inactive are those of the source. The calls were made as follows: active = hit-call score of the fitted dose curve at least 0.9, where 1 is the maximum; inactive = score below 0.9.

We go through 23 compounds from PubChem BioAssay (EPA / NIEHS).

Read-out in assay [1]: CD69, CD69 (gene 969)
Nature of the assay: BSK_IMphg_CD69: BioMAP Diversity Plus: IMphg Assay for CD69 Biomarker Activity (AID 2284257). The following applies: primary human endothelial cells with macrophages. Summed up: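 Human venular endothelial cells co-cultured with macrophages; CD69 quantified by ELISA 24 h after compound addition. Activity fitted in the positive direction relative to DMSO baseline; cytotoxicity tracked in parallel cultures via SRB total-protein staining.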

Read-out in assay [2]: Eotaxin 3, CCL26 (gene 10344)
The assay is described as follows: BSK_BF4T_Eotaxin3: BioMAP Diversity Plus: BF4T Assay for Eotaxin 3 Biomarker Activity (AID 2284258). As to conditions: primary human bronchial epithelial cells with fibroblasts. Summed up: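 Co-culture of human bronchial epithelial cells and dermal fibroblasts, exposed to chemicals for 24 h versus DMSO. Eotaxin-3 quantified by ELISA; cytotoxicity checked in parallel cultures by sulforhodamine B total-protein staining.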

Read-out in assay [3]: Monocyte Chemoattractant Protein-1 (MCP1), CCL2 (gene 6347)
Nature of the assay: BSK_BF4T_MCP1: BioMAP Diversity Plus: BF4T Assay for Monocyte Chemoattractant Protein-1 (MCP1) Biomarker Activity (AID 2284259). As to conditions: primary human bronchial epithelial cells with fibroblasts. Summed up:
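Co-culture of bronchial epithelial cells and dermal fibroblasts dosed with chemical; MCP-1 measured by ELISA 24 h later. Activity fitted in positive direction versus DMSO; cytotoxicity checked by SRB staining in parallel cultures.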

Read-out in assay [4]: Intercellular Adhesion Molecule 1 (ICAM1), ICAM1 (gene 3383)
The assay is described as follows: BSK_BF4T_ICAM1: BioMAP Diversity Plus: BF4T Assay for Intercellular Adhesion Molecule 1 (ICAM1) Biomarker Activity (AID 2284260). As to conditions: primary human bronchial epithelial cells with fibroblasts. The procedure, abridged:
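Co-culture of human bronchial epithelial cells and dermal fibroblasts exposed 24 h to chemical; cell-surface ICAM-1 quantified by ELISA. Parallel SRB total-protein staining assessed cytotoxicity; activity fitted relative to DMSO.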

Read-out in assay [5]: Interleukin-8 (IL8), CXCL8 (gene 3576)
Nature of the assay: BSK_MyoF_IL8: BioMAP Diversity Plus: MyoF Assay for Interleukin-8 (IL8) Biomarker Activity (AID 2284261). As to conditions: primary human lung fibroblasts. The procedure, abridged: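 IL-8 quantified by ELISA after 24 h compound exposure of primary human lung fibroblasts. SRB staining of parallel cultures flagged cytotoxicity; DMSO served as baseline.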

Read-out in assay [6]: CD90, THY1 (gene 7070)
Nature of the assay: BSK_BF4T_CD90: BioMAP Diversity Plus: BF4T Assay for CD90 Biomarker Activity (AID 2284262). The following applies: primary human bronchial epithelial cells with fibroblasts. Summed up:
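Co-culture of human bronchial epithelial cells and dermal fibroblasts, 24 h compound exposure. Cell-surface CD90 measured by ELISA relative to DMSO; parallel SRB total-protein staining for cytotoxicity.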

Read-out in assay [7]: Interleukin-8 (IL8), CXCL8 (gene 3576)
The assay is described as follows: BSK_BF4T_IL8: BioMAP Diversity Plus: BF4T Assay for Interleukin-8 (IL8) Biomarker Activity (AID 2284263). As to conditions: primary human bronchial epithelial cells with fibroblasts. The procedure, abridged: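 Human bronchial epithelial cells with dermal fibroblasts co-culture; IL-8 measured by ELISA 24 hours after dosing, fitted vs DMSO. Cytotoxicity tracked in parallel cultures by SRB total-protein staining.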

Read-out in assay [8]: Plasminogen activator inhibitor-1 (PAI1), SERPINE1 (gene 5054)
The assay is described as follows: BSK_MyoF_PAI1: BioMAP Diversity Plus: MyoF Assay for Plasminogen activator inhibitor-1 (PAI1) Biomarker Activity (AID 2284256).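 As to outcome: PAI-1 protein level measured by ELISA in fibroblast cultures; PAI-1 read 24 h after compound addition.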 The following applies: primary human lung fibroblasts. Summed up: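 Human lung fibroblasts (MyoF system) were exposed to test chemicals for 24 h, then PAI-1 was quantified by ELISA. Activity was fitted in the positive (signal-gain) direction relative to DMSO vehicle as baseline.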

Read-out in assay [9]: Interleukin-1 alpha (IL1a), IL1A (gene 3552)
Nature of the assay: BSK_BF4T_IL1a: BioMAP Diversity Plus: BF4T Assay for Interleukin-1 alpha (IL1a) Biomarker Activity (AID 2284264). The following applies: primary human bronchial epithelial cells with fibroblasts. The procedure, abridged:
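Human bronchial epithelial cells co-cultured with dermal fibroblasts, dosed and read at 24 h. Secreted/surface IL-1α quantified by ELISA; gain-of-signal fitted relative to DMSO baseline. Parallel SRB total-protein staining tracked cytotoxicity.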

`OCC(F)(F)C(F)(F)C(F)(F)C(F)F`: the outcome in assay [1], in assay [2], in assay [3], in assay [4], in [5] and in [6] was inactive. The result in assay [7] was inactive.

With `CCc1c(Br)c(Br)c(Br)c(Br)c1Br`, in assay [5], the result was inactive.

In the case of `FC(F)(F)C(F)(F)C(F)(F)C(F)(F)C(F)(F)C(F)(F)CCS`, the result in [1], in assay [2], in [3], in assay [4], in [5] and in [6] was inactive. Besides, the result in assay [7] was inactive.

With `FC(F)(F)C(F)(F)C(F)(F)C(F)(F)C(F)(F)CCI`, the outcome in assay [1], in [2], in assay [3], in assay [4], in assay [5] and in assay [6] was inactive. Moreover, the outcome in [7] was inactive. Also, the AC50 in assay [2] was 38.6 µM (active).

As for `O=C(O)C(F)(F)C(F)(F)F`, the result in [1], in [2], in assay [3], in [4], in [5] and in assay [6] was inactive. The outcome in assay [7] was inactive. The AC50 in assay [3] was 48 µM (active).

As to `FC(F)(F)C(F)(F)C(F)(F)C(F)(F)CCI`, the outcome in assay [1], in assay [2], in assay [3], in assay [4], in [5] and in [6] was inactive. Moreover, the outcome in assay [7] was inactive. Also, the values for the AC50 in assay [3] and in [5] were 7.18 µM (active) and 5.95 µM (active), respectively.

As to `CCCCCCC(C)OC(=O)CCCCC(=O)OC(C)CCCCCC` (centres undefined), the result in assay [8] and in assay [5] was inactive.

Consider `CO[Si](OC)(c1ccccc1)c1ccccc1`, for which the AC50 in [8] is 30.5 µM (active). Moreover, the outcome in assay [5] was inactive.

Consider `C=C(C)C(=O)OCC(F)(F)C(F)(F)C(F)(F)F`, for which the result in [1], in [2], in [3], in [4], in assay [5] and in assay [6] was inactive. The outcome in [7] was inactive.

Consider `FC(F)(F)C(F)(F)C(F)(F)C(F)(F)C(F)(F)C(F)(F)C(F)(F)Br`, for which the result in assay [1], in [2], in assay [3], in assay [4], in [5] and in assay [6] was inactive. Moreover, in assay [7], the outcome was inactive.

For the compound `FC(F)(F)C(F)(F)C(F)(F)C(F)(F)C(F)(F)C(F)(F)C(F)(F)I`, the outcome in [1], in assay [2], in assay [3], in assay [4], in assay [5] and in assay [6] was inactive. The outcome in assay [7] and in [9] was inactive. For the same compound, the AC50 in [7] is 52.7 nM (active).

Take `CC(CCl)OP(=O)(OC(C)CCl)OC(C)CCl` (centres undefined): in assay [5], the result was inactive.

Regarding `O=C(O)C(F)(F)C(F)(F)OC(F)(F)F`, the result in assay [1], in [2], in [3], in assay [4], in [5] and in assay [6] was inactive. In addition, in [7], the outcome was inactive.

For the compound `Nc1ccc([N+](=O)[O-])cc1O`, the result in [8] and in assay [5] was inactive.

Take `C=CC/C=C/C/C=C/C/C=C/C`: the result in assay [5] was inactive.

For `O=S(=O)(OCCOC(F)(F)F)C(F)(F)F`, the outcome in assay [1], in assay [2], in [3], in assay [4], in assay [5] and in [6] was inactive. Further, the result in [7] was inactive.

For `CCCCNc1ccccc1`, the outcome in [5] was inactive.

`O=C(O)C(F)(OC(F)(F)C(F)(OC(F)(F)C(F)(OC(F)(F)C(F)(F)C(F)(F)F)C(F)(F)F)C(F)(F)F)C(F)(F)F` (centres undefined): the result in assay [1], in assay [2], in assay [3], in assay [4], in assay [5] and in assay [6] was inactive. The outcome in assay [7] and in [9] was inactive.

Consider `FC(F)(Br)C(F)(F)C(F)(F)C(F)(F)C(F)(F)C(F)(F)Br`, for which the result in assay [1], in assay [2], in [3], in assay [4], in [5] and in [6] was inactive. In addition, the result in assay [7] was inactive.

In the case of `C=C(C)C(=O)OCC(F)(F)C(F)(F)C(F)(F)C(F)(F)C(F)(F)C(F)(F)C(F)(F)F`, the outcome in [1], in assay [2], in assay [3], in assay [4], in assay [5] and in assay [6] was inactive. Besides, in [7], the outcome was inactive.

Turning to `CCCCCCCOC(=O)c1ccccc1C(=O)OCCCCCCC`, the result in assay [5] was inactive.

Take `O=C(O)C(F)(F)C(F)(F)C(F)(F)C(F)(F)C(F)(F)C(F)(F)C(F)(F)C(F)(F)Cl`: the AC50 was 41.5 µM (active) and 30 µM (active) in assay [1]; 8.26 µM (active) and 1.05 µM (active) in [2]; 40.4 µM (active) and 45.9 µM (active) in assay [3]; 41.4 µM (active) and 40 µM (active) in assay [4]; 30 µM (active) in assay [6]; 51.9 µM (active) and 50.3 µM (active) in [7]. Besides, the outcome in assay [5] and in [6] was inactive.

Regarding `CCN(CC)c1ccc2c(C)cc(=O)oc2c1`, the result in assay [8] and in assay [5] was inactive.
